In the supplement of paper PMC12350171:
Counter-ions that a name gives are not always drawn.

These compounds were tested on Haemophilus parainfluenzae (assay: growth AUC normalised to DMSO control (fraction of control); higher = less growth inhibition, active = hit call of the paper). Settings: 20 µM;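 active = AUC significantly below DMSO controls by Student t-fit with adjusted P under 0.01; inactive = not significantly reduced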.
Procedure, shortened: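 For the AUC endpoint, growth curves were integrated by the trapezoidal rule up to the exponential-to-stationary transition and normalised to DMSO controls on the same plate. The curves came from OD578 readings taken hourly for 24 h, in three biological replicates. Pathogens had been passaged anaerobically twice and inoculated at an OD578 of 0.01 into pre-reduced mGAM plates carrying 20 μM compound and 1% DMSO, sealed with breathable membranes. Medium for Haemophilus parainfluenzae also contained hemin and NAD.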

Row | Compound | growth AUC normalised to DMSO control
1 | CO/N=C(\C(=O)N[C@@H]1C(=O)N2C(C(=O)O)=C(COC(C)=O)CS[C@H]12)c1csc(N)n1 [Cefotaxime sodium salt] | 0.0499 (active)
2 | CC[C@@H]1C(=O)OC[C@@H]1Cc1cncn1C [Pilocarpine nitrate] | 0.981 (inactive)
3 | CN(C)CCCC1(c2ccc(F)cc2)OCc2cc(C#N)ccc21 (stereo not given) [Citalopram hydrobromide] | 1.01 (inactive)
4 | O=c1[nH]cnc2c1ncn2[C@H]1CC[C@@H](CO)O1 [Didanosine] | 1.03 (inactive)
5 | Cc1cnc(C(=O)O)c[n+]1[O-] [Acipimox] | 0.94 (inactive)
